SMILES strings stand for the structures. For some of these results: Measured potencies and affinities stand elsewhere.

Results on 11 molecules are retold here after ChEMBL document CHEMBL3988442, “University of Dundee, Small-Polar-MMV Screening Library” (2021).

Holding throughout (design): scale not given: direction of the effect not stated beside the values
The target of assay [1] is Protein translocase subunit SecA (Escherichia coli (strain K12)) (UniProt P10408). As to the kind of experiment: Assay to Identify E. coli SecA ATPase Inhibitors. Type of assay: functional. Particulars: 30 µM.
Assay [2] has as its target T1, Ubiquitin-activating enzyme e1, putative (Leishmania donovani (strain BPK282A1)) (UniProt E9BSI1).
T1 sequence (whole entry): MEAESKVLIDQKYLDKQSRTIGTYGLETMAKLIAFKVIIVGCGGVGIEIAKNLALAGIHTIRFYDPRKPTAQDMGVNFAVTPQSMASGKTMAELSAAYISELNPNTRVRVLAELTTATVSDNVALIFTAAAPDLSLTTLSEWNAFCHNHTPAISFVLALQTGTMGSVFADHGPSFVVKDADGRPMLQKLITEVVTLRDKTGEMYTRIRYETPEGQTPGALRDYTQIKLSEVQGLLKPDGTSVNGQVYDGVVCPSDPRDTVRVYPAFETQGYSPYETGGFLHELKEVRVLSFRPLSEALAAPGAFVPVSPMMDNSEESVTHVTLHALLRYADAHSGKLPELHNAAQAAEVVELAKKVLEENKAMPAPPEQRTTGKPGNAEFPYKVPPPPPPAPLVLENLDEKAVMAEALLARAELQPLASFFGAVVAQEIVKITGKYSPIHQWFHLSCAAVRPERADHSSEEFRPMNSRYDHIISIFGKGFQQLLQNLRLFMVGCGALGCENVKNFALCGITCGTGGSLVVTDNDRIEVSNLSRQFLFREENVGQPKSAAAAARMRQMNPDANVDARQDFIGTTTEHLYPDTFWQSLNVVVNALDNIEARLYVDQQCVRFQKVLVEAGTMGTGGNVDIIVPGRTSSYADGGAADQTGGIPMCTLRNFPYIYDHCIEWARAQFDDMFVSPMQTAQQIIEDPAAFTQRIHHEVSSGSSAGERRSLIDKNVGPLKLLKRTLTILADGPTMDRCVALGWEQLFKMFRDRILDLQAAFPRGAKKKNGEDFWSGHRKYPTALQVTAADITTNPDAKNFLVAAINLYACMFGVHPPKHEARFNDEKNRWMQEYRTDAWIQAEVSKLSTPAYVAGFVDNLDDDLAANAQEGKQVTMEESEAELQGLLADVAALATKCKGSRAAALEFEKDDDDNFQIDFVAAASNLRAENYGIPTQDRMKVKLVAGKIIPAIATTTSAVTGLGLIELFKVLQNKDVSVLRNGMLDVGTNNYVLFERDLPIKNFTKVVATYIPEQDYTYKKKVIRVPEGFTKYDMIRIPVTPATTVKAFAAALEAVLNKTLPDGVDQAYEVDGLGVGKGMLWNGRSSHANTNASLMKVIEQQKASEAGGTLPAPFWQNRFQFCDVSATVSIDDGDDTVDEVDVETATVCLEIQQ
As to the kind of experiment: Leishmania donovani Ubiquitin Activating Enzyme (LdE1). Type of assay: functional. Particulars: 30 µM.

Assay [3] addresses AMP-activated protein kinase, AMPK (Homo sapiens) (UniProt P54646+O43741+P54619+Q9UGJ0+Q9Y478+Q13131+Q9UGI9). As to the kind of experiment: AMP-dependent Kinase enzyme assay. An in vitro enzyme assay that detects ADP turnover that is directly proportional to AMPK activity. This uses naive AMPK that is activated during the assay with MK-8722. Type of assay: functional. The settings on record: 30 µM.

In assay [4] the target is Sialic acid-binding Ig-like lectin 9 (Homo sapiens) (UniProt Q9Y336). As to the kind of experiment: Hs-Siglec9 ALPHAscreen SOP 20170721. The settings on record: 10 µM. On the technique in general: Bead proximity is the source of the signal in Alpha formats.
For a further assay, the system named is Trypanosoma cruzi. The experiment in a line: Trypanosoma cruzi phosphomannomutase and mannose-1-phosphate guanylyltransferase assay. Type of assay: functional. The settings on record: 10 µM.
Assay [5] addresses T2, Arginase-2, mitochondrial (Homo sapiens) (UniProt P78540).
T2 sequence (whole entry): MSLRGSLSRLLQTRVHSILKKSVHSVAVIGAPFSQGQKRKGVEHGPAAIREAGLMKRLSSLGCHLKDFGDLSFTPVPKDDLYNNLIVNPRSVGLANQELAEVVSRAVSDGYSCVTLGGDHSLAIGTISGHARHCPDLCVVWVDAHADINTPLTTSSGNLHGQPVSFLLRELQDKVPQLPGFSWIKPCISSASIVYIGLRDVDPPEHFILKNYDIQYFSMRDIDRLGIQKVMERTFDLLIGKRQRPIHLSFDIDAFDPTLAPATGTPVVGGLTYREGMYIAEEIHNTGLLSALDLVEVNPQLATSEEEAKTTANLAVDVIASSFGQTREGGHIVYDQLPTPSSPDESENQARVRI
The experiment in a line: in vitro enzyme assay to detect the production of urea directly proportional to the activity of Arginase II. Note: in the data most compounds retested in dose-response had high values. Type of assay: functional. Particulars: 33.3 µM.

Assay [6] has as its target T3, Proteasome subunit beta (Trypanosoma cruzi) (UniProt O96673).
T3 sequence (whole entry): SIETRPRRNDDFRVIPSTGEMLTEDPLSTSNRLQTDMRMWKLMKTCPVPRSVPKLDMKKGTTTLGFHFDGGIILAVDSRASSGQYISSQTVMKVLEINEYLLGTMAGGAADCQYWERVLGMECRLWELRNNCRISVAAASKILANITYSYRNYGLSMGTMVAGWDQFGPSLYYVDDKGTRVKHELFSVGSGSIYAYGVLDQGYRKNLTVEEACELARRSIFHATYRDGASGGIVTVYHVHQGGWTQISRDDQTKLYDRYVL
The experiment in a line: Trypanosoma cruzi proteasome chymotrypsin-like activity (TcProtChymo) assay. Note: in the data most compounds retested in dose-response had high values. Type of assay: functional. Particulars: 9.37 µM.

For a further assay, the species on record is Homo sapiens. As to the kind of experiment: To identify inhibition of the IFN signalling (Jak-Stat) pathway via expression of an eGFP reporter gene under the control of an IFN-stimulated response element (ISRE) containing MxA promoter. Type of assay: functional. The settings on record: 30 µM.
Assay [7] addresses T4, Tyrosyl-tRNA synthetase, putative (Trypanosoma cruzi (strain CL Brener)) (UniProt Q4DSP6).
T4 sequence (whole entry): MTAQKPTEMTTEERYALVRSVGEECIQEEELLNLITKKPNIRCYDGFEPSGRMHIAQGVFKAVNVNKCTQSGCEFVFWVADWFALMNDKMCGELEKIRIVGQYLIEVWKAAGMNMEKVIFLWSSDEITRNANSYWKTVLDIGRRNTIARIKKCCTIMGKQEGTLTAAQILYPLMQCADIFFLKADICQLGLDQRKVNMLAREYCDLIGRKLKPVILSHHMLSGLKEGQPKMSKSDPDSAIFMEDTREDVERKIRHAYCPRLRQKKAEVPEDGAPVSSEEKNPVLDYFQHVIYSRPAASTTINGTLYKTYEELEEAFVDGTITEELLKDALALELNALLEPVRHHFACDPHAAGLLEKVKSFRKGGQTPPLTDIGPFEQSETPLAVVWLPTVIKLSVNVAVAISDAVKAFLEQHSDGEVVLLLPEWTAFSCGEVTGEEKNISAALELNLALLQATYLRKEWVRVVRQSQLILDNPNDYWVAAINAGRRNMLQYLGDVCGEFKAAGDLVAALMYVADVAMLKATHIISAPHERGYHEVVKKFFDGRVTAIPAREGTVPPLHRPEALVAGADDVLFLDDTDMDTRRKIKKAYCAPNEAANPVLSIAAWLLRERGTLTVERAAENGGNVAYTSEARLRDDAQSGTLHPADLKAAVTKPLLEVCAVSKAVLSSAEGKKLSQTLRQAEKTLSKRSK
As to the kind of experiment: Trypanosoma cruzi tyrosyl tRNA synthetase (TcYRS) _High Tyrosine SOP. Note: in the data most compounds retested in dose-response had high values. Type of assay: functional. The settings on record: 30 µM.

For assay [8], the target named is T4, Tyrosyl-tRNA synthetase, putative (Trypanosoma cruzi (strain CL Brener)). As to the kind of experiment: Trypanosoma cruzi tyrosyl tRNA synthetase (TcYRS) SOP. Type of assay: functional. Particulars: 30 µM.
In assay [9] the target is Chromo domain-containing protein 1 (Saccharomyces cerevisiae (strain ATCC 204508 / S288c) (Baker's yeast)) (UniProt P32657). As to the kind of experiment: ScCHD-1 Enzyme Inhibition Assay. Note: in the data most compounds retested in dose-response had high values. Type of assay: functional. The settings on record: 30 µM.
Chromo domain-containing protein 1 (Saccharomyces cerevisiae (strain ATCC 204508 / S288c) (Baker's yeast)), sequence (P32657 whole entry, the tested form may be a part): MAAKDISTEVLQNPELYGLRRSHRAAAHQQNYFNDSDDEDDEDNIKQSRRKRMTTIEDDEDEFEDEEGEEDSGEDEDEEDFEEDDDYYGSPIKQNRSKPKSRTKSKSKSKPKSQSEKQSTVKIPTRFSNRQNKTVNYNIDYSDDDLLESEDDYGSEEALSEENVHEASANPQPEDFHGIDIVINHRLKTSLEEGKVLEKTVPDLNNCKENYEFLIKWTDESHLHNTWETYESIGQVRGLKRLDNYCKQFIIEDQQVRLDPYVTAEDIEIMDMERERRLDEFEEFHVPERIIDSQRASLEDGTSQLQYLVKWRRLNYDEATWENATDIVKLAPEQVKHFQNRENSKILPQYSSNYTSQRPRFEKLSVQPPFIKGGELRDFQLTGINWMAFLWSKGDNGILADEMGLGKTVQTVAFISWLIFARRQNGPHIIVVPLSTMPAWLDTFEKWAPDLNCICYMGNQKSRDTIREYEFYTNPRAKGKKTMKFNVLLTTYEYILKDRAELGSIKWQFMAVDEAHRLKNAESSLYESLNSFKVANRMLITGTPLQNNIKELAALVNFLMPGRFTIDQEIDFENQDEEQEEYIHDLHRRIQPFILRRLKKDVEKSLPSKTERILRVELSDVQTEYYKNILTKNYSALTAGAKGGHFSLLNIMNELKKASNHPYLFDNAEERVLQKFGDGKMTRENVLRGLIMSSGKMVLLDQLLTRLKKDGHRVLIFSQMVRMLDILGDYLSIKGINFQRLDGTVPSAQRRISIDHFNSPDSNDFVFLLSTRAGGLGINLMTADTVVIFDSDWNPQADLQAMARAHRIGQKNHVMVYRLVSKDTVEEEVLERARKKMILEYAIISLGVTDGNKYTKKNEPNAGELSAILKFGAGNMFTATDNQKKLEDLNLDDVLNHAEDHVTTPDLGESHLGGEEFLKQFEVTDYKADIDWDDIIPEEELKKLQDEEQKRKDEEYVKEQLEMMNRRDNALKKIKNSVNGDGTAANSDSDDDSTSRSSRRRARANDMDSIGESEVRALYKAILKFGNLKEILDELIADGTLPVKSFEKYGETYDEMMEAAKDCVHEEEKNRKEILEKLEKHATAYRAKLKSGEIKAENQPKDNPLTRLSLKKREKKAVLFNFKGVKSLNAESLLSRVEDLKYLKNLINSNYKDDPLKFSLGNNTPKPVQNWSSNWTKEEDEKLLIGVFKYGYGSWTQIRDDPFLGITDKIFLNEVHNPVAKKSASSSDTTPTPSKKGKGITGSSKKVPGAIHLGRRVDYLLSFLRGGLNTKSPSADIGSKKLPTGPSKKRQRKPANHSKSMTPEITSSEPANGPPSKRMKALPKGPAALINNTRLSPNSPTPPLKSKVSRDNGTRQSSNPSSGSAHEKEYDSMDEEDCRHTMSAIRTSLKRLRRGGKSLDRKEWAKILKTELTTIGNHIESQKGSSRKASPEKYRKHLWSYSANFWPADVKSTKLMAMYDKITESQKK

Sialic acid-binding Ig-like lectin 9 (Homo sapiens), sequence (Q9Y336 whole entry): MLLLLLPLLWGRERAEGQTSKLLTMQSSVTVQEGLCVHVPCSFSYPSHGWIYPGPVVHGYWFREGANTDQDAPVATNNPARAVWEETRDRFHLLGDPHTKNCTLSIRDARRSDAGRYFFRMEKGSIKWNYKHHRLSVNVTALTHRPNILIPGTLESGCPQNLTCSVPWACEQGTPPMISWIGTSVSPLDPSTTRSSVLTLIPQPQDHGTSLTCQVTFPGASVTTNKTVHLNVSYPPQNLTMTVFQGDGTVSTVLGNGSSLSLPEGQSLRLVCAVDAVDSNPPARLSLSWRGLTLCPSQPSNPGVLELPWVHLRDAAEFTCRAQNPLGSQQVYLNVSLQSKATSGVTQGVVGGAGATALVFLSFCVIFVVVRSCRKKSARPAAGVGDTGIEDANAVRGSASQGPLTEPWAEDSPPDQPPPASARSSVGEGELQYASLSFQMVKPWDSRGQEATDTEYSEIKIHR
Protein translocase subunit SecA (Escherichia coli (strain K12)), sequence (P10408 whole entry): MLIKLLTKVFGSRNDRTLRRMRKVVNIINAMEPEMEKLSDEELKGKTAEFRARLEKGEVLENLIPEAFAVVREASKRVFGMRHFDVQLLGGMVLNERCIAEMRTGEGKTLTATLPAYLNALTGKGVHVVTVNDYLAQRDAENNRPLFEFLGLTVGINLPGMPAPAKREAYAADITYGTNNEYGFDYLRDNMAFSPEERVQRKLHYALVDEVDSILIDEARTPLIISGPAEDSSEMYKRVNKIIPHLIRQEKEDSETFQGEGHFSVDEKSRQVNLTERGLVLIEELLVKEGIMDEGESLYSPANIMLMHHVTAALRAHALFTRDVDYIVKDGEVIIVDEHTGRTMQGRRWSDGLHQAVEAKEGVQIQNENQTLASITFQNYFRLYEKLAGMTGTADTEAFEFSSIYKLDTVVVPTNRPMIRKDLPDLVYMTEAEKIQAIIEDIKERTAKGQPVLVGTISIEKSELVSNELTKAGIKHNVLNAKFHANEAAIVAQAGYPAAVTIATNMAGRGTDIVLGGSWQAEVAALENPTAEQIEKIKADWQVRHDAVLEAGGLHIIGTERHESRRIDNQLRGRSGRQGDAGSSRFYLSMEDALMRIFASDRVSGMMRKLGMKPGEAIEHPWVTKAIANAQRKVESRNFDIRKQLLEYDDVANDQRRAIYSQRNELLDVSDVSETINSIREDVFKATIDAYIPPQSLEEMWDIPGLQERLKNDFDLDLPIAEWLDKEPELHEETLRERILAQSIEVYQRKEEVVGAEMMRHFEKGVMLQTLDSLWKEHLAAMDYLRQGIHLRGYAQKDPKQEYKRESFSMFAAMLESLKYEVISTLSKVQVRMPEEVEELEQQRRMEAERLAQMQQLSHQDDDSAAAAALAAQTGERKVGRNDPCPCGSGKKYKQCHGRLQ

Regarding `CCc1csc(C2CCCN(C(=O)c3c[nH]c(C)n3)C2)n1` (stereo unspecified), the Percent Effect in [1] is -1.65%; in [2], 7.79%; in assay [3], -3.3%; in [4], 1.9%; with Trypanosoma cruzi, 6.18%; in [5], -1.78%. For the same molecule, the Percent Effect in assay [6] is -3.88%; in the assay filed under Homo sapiens, -6.54%; in [7], 2.91%; in assay [8] it was 12.2%; in assay [9], -6.32%.

As to `N#Cc1ccc(CN2CCN(C(=O)c3cc(C4CC4)[nH]n3)CC2)cc1`, the Percent Effect in [1] is -4.3%; in assay [2] it was 21.6%; in [3] it was -5.26%; in assay [4], 14.7%; in the assay with Trypanosoma cruzi it was 4.74%; in assay [5], -3.51%. Moreover, the Percent Effect was 5.21% in [6]; 23.8% in the assay filed under Homo sapiens; 7.92% in assay [7]; 18.3% in assay [8]; -4.6% in assay [9].

`CN(Cc1ccsc1)C(=O)c1cccc(F)c1`: the Percent Effect in [1] is -5.35%; in assay [2], 20.8%; in assay [3], 1.32%; in assay [4], 3.27%; in the assay on Trypanosoma cruzi, -2.06%; in assay [5] it was -1.07%. For the same molecule, the Percent Effect in assay [6] was 5.74%; in the assay listed under Homo sapiens, 9.71%; in assay [7] it was 3.88%; in assay [8], 19.5%; in assay [9], -9.1%.

Regarding `Cc1ccc(C(CNCc2ccncc2)N2CCOCC2)s1` (stereo unspecified), the Percent Effect in assay [1] is -9.26%; in assay [2], -2.7%; in assay [3] it was -3.34%; in [4] it was 21.5%; in the assay with Trypanosoma cruzi, -2.73%; in assay [5] it was 1.67%. Besides, the Percent Effect in [6] was 17.8%; in the assay listed under Homo sapiens it was 18.3%; in assay [7], 1.98%; in [8], -1.22%; in assay [9], -7.13%.

With `Cc1ccoc1C(=O)N1C[C@H]2CCC[C@@]2(COCc2ccncc2)C1`, the Percent Effect in assay [1] is -1.22%; in assay [2], 18.2%; in assay [3], -2.61%; in [4] it was 3.02%; in the assay on Trypanosoma cruzi it was 2.66%; in [5], -3.23%. Further, the Percent Effect is -2.44% in assay [6]; 1.6% in the assay listed under Homo sapiens; 5.29% in assay [7]; 11.5% in assay [8]; -4.37% in assay [9].

On to `Cc1ccc(CNC(=O)Nc2cc(C(F)(F)F)c[nH]c2=O)cn1`, for which the Percent Effect in assay [1] was -3.22%; in assay [2], 6.94%; in [3], 7.59%; in [4] it was -6.47%; with Trypanosoma cruzi, 0.0972%; in [5], 4.42%. Also, the Percent Effect was 11.6% in assay [6]; -18.5% in the assay filed under Homo sapiens; 6.32% in assay [7]; 12.8% in assay [8]; -5.05% in [9].

On to `Cn1c(NCC(O)c2ccc(F)cc2F)c(C#N)c(=O)n(C)c1=O` (stereo unspecified), for which the Percent Effect was -4.86% in [1]; 17.7% in [2]; -12.9% in assay [3]; -5.84% in assay [4]; 1.6% in the assay with Trypanosoma cruzi; 6.46% in [5]. Also, the Percent Effect was 4.01% in [6]; -3.56% in the assay listed under Homo sapiens; 5.42% in [7]; 13.9% in [8]; -7.19% in assay [9].

For the molecule `COc1ncccc1NC(=O)N1CCC(CN2CCOCC2)CC1`, the Percent Effect in assay [1] was 2.03%; in [2] it was 2.67%; in assay [3] it was -10.3%; in assay [4], 11.1%; in the assay with Trypanosoma cruzi, 5.55%; in assay [5] it was 17.7%. Moreover, the Percent Effect in assay [6] was 7.15%; in the assay filed under Homo sapiens it was -13.1%; in assay [7], 2.73%; in assay [8] it was 6.17%; in assay [9], 0.459%.

For `CSCC(CCO)NC(=O)Nc1cc(Br)ccc1C` (stereo unspecified), the Percent Effect in assay [1] stood at 0.198%; in assay [2], 5.48%; in [3], 11.7%; in assay [4], 4.67%; in the assay on Trypanosoma cruzi, 2.35%; in assay [5], 4.09%. Further, the Percent Effect in assay [6] was 15.6%; in the assay filed under Homo sapiens, -12%; in assay [7], 1.07%; in [8], 5%; in assay [9], 106%.

Take `Cc1cc2c(=O)n3c(nc2s1)CCN(C(=O)c1cnn(C)c1C)CC3`: the Percent Effect in assay [1] was -6.2%; in assay [2], -17.6%; in assay [3], 6.62%; in [4], 5.04%; in the assay on Trypanosoma cruzi it was 1.98%; in assay [5] it was -6.26%. For the same molecule, the Percent Effect in [6] was 9.83%; in the assay listed under Homo sapiens it was 13%; in assay [7] it was 5.38%; in assay [8] it was 11.7%; in [9] it was -18.8%.

As to `COC(=O)c1cccc(C(=O)N2CCCCC2CCn2ccnc2C)c1` (stereo unspecified), the Percent Effect is -7.31% in [1]; 8% in assay [2]; 0.551% in [3]; 4.41% in [4]; 0.487% with Trypanosoma cruzi; -0.521% in [5]. In addition, the Percent Effect in assay [6] is 25.5%; in the assay listed under Homo sapiens, 13.4%; in assay [7], 3.83%; in [8], 11.1%; in assay [9], -2.11%.
